From PubChem BioAssay
Activity calls are given as the source filed them.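 How the source made its calls, unless noted: active means inhibition at or above 50% at 10 µM; inactive means inhibition below 50%.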 Where a SMILES comes first, the peptide text is derived from it.

Experiments:
[1] = inhibitors of TNFa-induced NFkB p65 translocation, primary screen, imaging, HUVEC, MLSMR starter and 10KST1 sets (AID 438;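 active means inhibition above 20% together with a positive visual image hit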;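 further: compound added about 3h40 before a 20 min TNFalpha stimulation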;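 on inhibition: signal is the nuclear over cytoplasmic p65 intensity ratio per well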); conditions: HUVEC TNFa-induced p65 nuclear translocation; cell count: measured here: nuclei count (cytotoxicity indicator), at 2.08 µM; inhibition: at 2 µM, stronger effect = higher value, 0% TNFa-plus-vehicle, 100% no-TNFa wells
[2] = reduction of polyQ htt aggregates in cells – imaging, exon1htt(103Q)mCFP cells, high-content imaging, primary screen (AID 483;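 active means visual image review flags a hit and inhibition of aggregation exceeds 20%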;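 further: compound exposure lasted 3 days before fixation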;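 on nuclei count: percent of the per-plate median nuclei count of sample wells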); conditions: exon1htt(103Q)mCFP cell line, aggregate imaging, at 2 µM; inhibition of aggregation: stronger effect = higher value; nuclei count: measured here: cell count, toxicity
[3] = endothelial E-selectin expression blockers – imaging, HUVEC, immunofluorescence, MLSMR starter and 10KST1 sets, primary screen (AID 487;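 active means visually confirmed hit in the image check and inhibition above 20%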;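 on inhibition: signal is fraction of cell area covered by stained E-selectin grains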;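 on nuclei count: 100% = median nuclei count of all wells on the same plate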); conditions: HUVEC TNFalpha-induced E-selectin immunofluorescence imaging, at 2 µM; inhibition: stronger effect = higher value; nuclei count: measured here: cell number, toxicity
[4] = biological target: Voltage-gated potassium channel subunit beta-2 (Rattus norvegicus) (UniProt P62483); assay: inhibitors of rat Kvbeta2 reductase activity – biochemical, NADPH fluorescence, primary screen (AID 622;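 active means fluorescence slope higher than the sample average by over 3 SD, cut at about -0.22 in these data, passing the limit was not always enough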;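 further: slope of raw intensity against log time taken from 70 to 1610 s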); conditions: recombinant KvBeta, 4-cyanobenzaldehyde reduction, at 10 µM, stronger effect = higher value
[5] = biological target: Voltage-gated potassium channel subunit beta-2 (Rattus norvegicus) (UniProt P62483); assay: enhancers of rat Kvbeta2 NADPH turnover – biochemical, NADPH fluorescence, primary screen (AID 623;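 active means NADPH fluorescence slope more negative than the mean of all samples by about 3 SD, 99.7% confidence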;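 further: fluorescence intensity change per second fitted from 20 to 320 s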); conditions: Recombinant KvBeta, NADPH fluorescence decrease slope, 10 min; at 10 µM; stronger effect = lower value
[6] = biological target: Alpha-2C adrenergic receptor (Homo sapiens) (UniProt P18825); assay: compounds altering alpha2C-coupled GIRK flux – cell-based, HEK293 alpha2C/GIRK1/2, thallium flux, primary screen (AID 624;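 active means fluorescence slope after compound addition differing from the mean of all screened samples at 99.7% confidence, in either direction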;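 further: slope of fluorescence ratio to pre-addition baseline per second over 15 to 24 s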); conditions: thallium flux BTC fluorescence, at 10 µM, actives lie on both sides
[7] = blockers of RIG-like receptor reporter activation – cell-based, Sendai virus stimulus, luciferase, 10K MLSCN set, TLR/RLR signaling modifier project, primary screen (AID 602276); conditions: HEK293 RL24 IRF3 luciferase reporter, at 10 µM, stronger effect = higher value;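 further: firefly luciferase from ISG56 promoter only with Renilla not read in this screen; 0% = Sendai virus plus DMSO and 100% = medium plus DMSO without virus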
[8] = TLR3 IRF3 reporter activation blockers – cell-based, poly I:C stimulus, luciferase, 10K MLSCN set, primary screen (AID 602277;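 active means inhibition of the reporter signal at or above 50%; inactive means inhibition below 50%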); conditions: HEK293-TLR3 RL24 IRF3 luciferase reporter, at 10 µM, stronger effect = higher value

Voltage-gated potassium channel subunit beta-2 (Rattus norvegicus), sequence (P62483 whole entry, looked up): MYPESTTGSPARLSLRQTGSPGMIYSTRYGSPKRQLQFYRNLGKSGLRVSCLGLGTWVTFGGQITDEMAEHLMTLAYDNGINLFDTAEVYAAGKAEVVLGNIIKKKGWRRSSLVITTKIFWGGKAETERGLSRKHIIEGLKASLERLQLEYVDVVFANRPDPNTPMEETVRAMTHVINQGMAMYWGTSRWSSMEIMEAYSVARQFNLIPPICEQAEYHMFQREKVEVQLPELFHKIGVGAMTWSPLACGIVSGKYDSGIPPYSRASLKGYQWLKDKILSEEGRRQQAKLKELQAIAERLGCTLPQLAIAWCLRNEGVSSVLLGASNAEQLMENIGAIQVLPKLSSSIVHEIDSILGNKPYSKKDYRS
Alpha-2C adrenergic receptor (Homo sapiens), sequence (P18825 whole entry, looked up): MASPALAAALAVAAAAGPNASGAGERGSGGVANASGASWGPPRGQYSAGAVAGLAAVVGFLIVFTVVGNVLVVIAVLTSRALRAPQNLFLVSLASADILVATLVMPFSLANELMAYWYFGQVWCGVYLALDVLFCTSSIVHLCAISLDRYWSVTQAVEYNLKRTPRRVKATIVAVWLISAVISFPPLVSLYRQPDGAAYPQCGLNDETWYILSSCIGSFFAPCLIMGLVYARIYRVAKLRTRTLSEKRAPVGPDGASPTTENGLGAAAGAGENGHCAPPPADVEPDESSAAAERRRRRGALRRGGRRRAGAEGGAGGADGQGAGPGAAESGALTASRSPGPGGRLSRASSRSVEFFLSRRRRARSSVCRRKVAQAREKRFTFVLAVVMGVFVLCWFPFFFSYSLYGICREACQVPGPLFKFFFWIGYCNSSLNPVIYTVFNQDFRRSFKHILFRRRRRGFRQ

Structure (SMILES) | cell count [1] | inhibition [1] | inhibition of aggregation [2] | nuclei count [2] | inhibition [3] | nuclei count [3] | fluorescence slope [4] | NADPH fluorescence slope [5] | slope [6] | inhibition [7] | inhibition [8]
COc1ccc(-n2ncc3c(N4CCN(c5cccc(C)c5C)CC4)ncnc32)cc1 | 589 | -4.7% (inactive) | -12.6% (inactive) | 111% | -22% (inactive) | 105% | -0.566 (inactive) | -3.6e-05 (inactive) | 0.0072 (inactive) | 5.95% (inactive) | 27.1% (inactive)
O=C(COc1ccccc1)NCC(c1cccs1)N1CCOCC1 (stereo unspecified) | 412 | 9% (inactive) | 2% (inactive) | 101% | -82.3% (inactive) | 112% | -0.453 (inactive) | 0.000103 (inactive) | 0.00649 (inactive) | -14.3% (inactive) | -11.6% (inactive)
Oc1ccc(Cl)cc1-c1cc(-c2ccccc2)n[nH]1 | 524 | -11.4% (inactive) | 26.3% (inactive) | 81.5% | -6.5% (inactive) | 80.2% | -0.557 (inactive) | -1.3e-05 (inactive) | 0.00732 (inactive) | -23.7% (inactive) | -37% (inactive)
Cc1ccc(S(=O)(=O)N(CC(=O)NCc2ccco2)Cc2ccccc2F)cc1 | 308 | 2.4% (inactive) | 14% (inactive) | 92.3% | -3.2% (inactive) | 103% | -0.524 (inactive) | 1.7e-06 (inactive) | 0.00527 (inactive) | 8.9% (inactive) | 11.9% (inactive)
CC(=O)NC(C(=O)NCC(N)=O)C(C)C (stereo unspecified) (HELM PEPTIDE1{[ac].[CC(C)C(N[*:1])C(=O)[*:2]].G.[am]}$$$$V2.0) | 517 | -15.2% (inactive) | -13.6% (inactive) | 89.2% | 9.9% (inactive) | 109% | -0.59 (inactive) | -3.6e-05 (inactive) | 0.00838 (inactive) | -3.54% (inactive) | -10.4% (inactive)
Cc1ccc(SCC(=O)NCCN2C(=O)CSC2=O)c(C)c1 | 323 | 22.6% (inactive) | -4.2% (inactive) | 93.3% | -98.3% (inactive) | 115% | -0.422 (inactive) | -2.5e-05 (inactive) | 0.00367 (inactive) | 0.863% (inactive) | 35.6% (inactive)
COc1ccc(Cn2nnnc2CN2CCOCC2)cc1 | 476 | 2.5% (inactive) | -2.3% (inactive) | 108% | 1% (inactive) | 97.7% | -0.441 (inactive) | 1.6e-05 (inactive) | 0.00479 (inactive) | 16.9% (inactive) | 15.2% (inactive)
CCC(C)(C)NC(=O)CN(Cc1ccc2c(c1)OCO2)C(=O)CCC(=O)Nc1ccccn1 | 517 | -20.9% (inactive) | -0.5% (inactive) | 92.4% | -59.2% (inactive) | 114% | -0.403 (inactive) | -6.3e-05 (inactive) | 0.00669 (inactive) | 12.5% (inactive) | 21.6% (inactive)
O=C(CSc1ncnc2c1oc1ccccc12)Nc1ccccc1C(F)(F)F | 657 | -2.9% (inactive) | -15.8% (inactive) | 69.1% | -13.2% (inactive) | 106% | -0.556 (inactive) | -5.9e-06 (inactive) | 0.00657 (inactive) | -3.61% (inactive) | 1.95% (inactive)
Cc1cc(C)c2c(C)nn(C3CCCCC3)c2n1 | 318 | 1.7% (inactive) | 27.2% (inactive) | 79.1% | 33.7% (inactive) | 86.7% | -0.514 (inactive) | 1.4e-05 (inactive) | 0.00644 (inactive) | -18.5% (inactive) | -5.34% (inactive)
CC1CCN(c2nc3c(c(=O)n(C)c(=O)n3C)n2Cc2ccccc2)CC1 | 666 | -3.5% (inactive) | -14.9% (inactive) | 83.4% | -81.5% (inactive) | 139% | -0.39 (inactive) | -6.1e-06 (inactive) | 0.00388 (inactive) | 12.3% (inactive) | 15.2% (inactive)
Cn1c(=O)c2c(nc(Br)n2CCSc2nnnn2-c2ccccc2)n(C)c1=O | 294 | -3.4% (inactive) | 19% (inactive) | 94.6% | -7.6% (inactive) | 74.1% | -0.36 (inactive) | -4.2e-05 (inactive) | 0.00509 (inactive) | 1.27% (inactive) | 1.27% (inactive)
Cc1csc2nc(CSc3ccc(Cl)cc3)cn12 | 41 | -8.7% (inactive) | -15% (inactive) | 80.6% | -112% (inactive) | 138% | -0.601 (inactive) | -2e-05 (inactive) | 0.00271 (inactive) | -42.1% (inactive) | -126% (inactive)
O=C(Cn1ncc2c(=O)oc3ccccc3c21)NCC1CCCO1 (stereo unspecified) | 725 | 6.6% (inactive) | -2.2% (inactive) | 111% | -40.1% (inactive) | 125% | -0.61 (inactive) | -1.2e-05 (inactive) | 0.0073 (inactive) | 4.27% (inactive) | 9.41% (inactive)
COc1ccc(-c2nnnn2C)cc1S(=O)(=O)NCc1ccccc1 | 579 | 0.6% (inactive) | 7.2% (inactive) | 106% | -49.3% (inactive) | 110% | -0.415 (inactive) | 5.2e-06 (inactive) | 0.00442 (inactive) | 10.3% (inactive) | 4.79% (inactive)
Cc1nc(SCC(=O)CC(=O)OC(C)C)c(C#N)c(C)c1C | 718 | -3.5% (inactive) | -22.8% (inactive) | 118% | 34.6% (inactive) | 99.8% | -0.332 (inactive) | 1.6e-05 (inactive) | 0.00527 (inactive) | 5.7% (inactive) | -3.09% (inactive)
CCOC(=O)c1cccc(NC(=O)CNS(=O)(=O)c2cccs2)c1 | 445 | 6.8% (inactive) | -11.6% (inactive) | 108% | -7.8% (inactive) | 134% | -0.518 (inactive) | -4.4e-05 (inactive) | 0.00596 (inactive) | -11.6% (inactive) | -10.2% (inactive)
NC(=O)NC(=O)CSc1cccc(C(F)(F)F)c1 | 570 | -10.9% (inactive) | -3.2% (inactive) | 101% | -77.3% (inactive) | 123% | -0.51 (inactive) | -6.1e-05 (inactive) | 0.00622 (inactive) | 13.4% (inactive) | 18.2% (inactive)
Cc1csc2nc(CNC(=O)c3ccco3)cn12 | 518 | -8.8% (inactive) | -5.9% (inactive) | 90.4% | -27.7% (inactive) | 71% | -0.511 (inactive) | -5.4e-05 (inactive) | 0.00553 (inactive) | -23.7% (inactive) | -70.6% (inactive)
c1ccc(-c2nn3c(Cn4nnc5ccccc54)nnc3s2)nc1 | 574 | 2.1% (inactive) | 3.4% (inactive) | 103% | 13.7% (inactive) | 82.3% | -0.425 (inactive) | -2.3e-05 (inactive) | 0.0044 (inactive) | -11.7% (inactive) | -3.15% (inactive)
Cc1ccc(S(=O)(=O)c2cc3c(=O)n4ccccc4nc3n(CC3CCCO3)c2=N)cc1C (stereo unspecified) | 716 | -1.6% (inactive) | -3.3% (inactive) | 88.2% | 0.8% (inactive) | 106% | -0.439 (inactive) | -3.3e-05 (inactive) | 0.00461 (inactive) | 13.6% (inactive) | 23.9% (inactive)
C=CCn1c(SCn2nnc3ccccc3c2=O)nnc1-c1ccc(Br)cc1 | 447 | -8.7% (inactive) | 6% (inactive) | 67.5% | -30.7% (inactive) | 110% | -0.328 (inactive) | -5.6e-05 (inactive) | 0.00508 (inactive) | -1.43% (inactive) | -21.1% (inactive)
c1ccc(-c2ccc(-c3ccccn3)nn2)nc1 | 231 | 11.2% (inactive) | -2.4% (inactive) | 67.7% | -48.9% (inactive) | 121% | -0.419 (inactive) | -1.3e-05 (inactive) | 0.00636 (inactive) | 7.62% (inactive) | 70.6% (active)
COc1ccc(C(=O)NCc2ccccc2OC)cc1 | 590 | -0.6% (inactive) | -15.5% (inactive) | 107% | -25.9% (inactive) | 111% | -0.47 (inactive) | -0.000293 (inactive) | 0.00583 (inactive) | -2.6% (inactive) | -7.58% (inactive)
CCCCSCCCNC(=O)CS(=O)Cc1nc(-c2cccc(C)c2)oc1C (stereo unspecified) | 527 | -9.6% (inactive) | -1.1% (inactive) | 107% | -27.5% (inactive) | 113% | -0.308 (inactive) | 1.3e-05 (inactive) | -0.000762 (active) | 10.8% (inactive) | 10.7% (inactive)
Cc1cc(C)n(-c2cc(N3CCOCC3)ncn2)n1 | 690 | -9.8% (inactive) | 3% (inactive) | 89.8% | -69.3% (inactive) | 125% | -0.436 (inactive) | -3.4e-06 (inactive) | 0.00484 (inactive) | 2.82% (inactive) | 0.822% (inactive)
